Source: PubChem BioAssay
PI5P4K alpha inh: PI5P4K alpha (human) kinase inhibition; max response, %; AID 652105; 330,000 compounds, 1.2% hits; PI5P4Kalpha enzyme, ADP-Glo luminescence, 60 min; active compounds read low; active = max response of -50% or lower; inconclusive = between -30% and -50%; inactive = -30% or higher; also: value at the top dose of about 77 µM; % is scaled to controls: 0 for no effect and ±100 for the full control effect
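PI5P4Kalpha ADP-Glo assay; 5 microM ATP final; 60 min RT reaction; HEPES pH 7.4/EGTA/CHAPS, 5% DMSO; controls lacking substrate or enzyme; luminescent end-point.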
HP1b binding inh: inhibitors of HP1-beta chromodomain binding to methylated histone tails; P83916; AlphaScreen HP1-beta / biotin-H3K9me3 peptide binding; Potency, µM (doses to about 114 µM), for inactives: top-dose activity change, negative = inhibition, hits mostly inhibitors; 390,000 compounds, 0.56% hits; AID 540317; also: potency is read from the fitted curve at half-maximal effect; nearly all actives have a fitted effect of over 70% in size
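AlphaScreen: HP1-beta (50 nM) preformed 30 min with biotin-H3(1-18)K9me3 peptide (50 nM) in PBS pH 7.4, 0.01% Tween-20. Compound added for 30 min at RT, then streptavidin donor/nickel chelate acceptor beads (10 ug/mL) for 30 min.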
G9a block: G9a (human) methyltransferase inhibition | G9a H3K9 monomethylation, AlphaScreen, 2 h | Potency, µM (series often up to 102 µM), for the others: at the highest dose activity, negative = inhibition, usual class: inhibitors | 350,000 compounds, 8.8% hits | AID 504332 | Q96KQ7; also: potency is read from the fitted curve at half-maximal effect; % is scaled to controls: 0 for no effect and ±100 for the full control effect; nearly all actives have a fitted effect of over 75% in size
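Compounds were preincubated with 20 nM G9a for 15 min, after which biotinylated H3K9 peptide (500 nM) and SAM (20 uM) started a 2 h room-temperature reaction. Monomethylated product was quantified by antibody-based AlphaScreen chemiluminescence.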
L3MBTL1 block: L3MBTL1 (human) inhibition; Q9Y468; AlphaScreen L3MBTL1–H3K9me1 peptide binding; Potency, µM (doses to about 57.1 µM), for the others: at the highest dose activity, negative = inhibition, most hits filed as inhibitors; 230,000 compounds, 0.66% hits; AID 485360; also: potency is read from the fitted curve at half-maximal effect; % is scaled to controls: 0 for no effect and ±100 for the full control effect; nearly all actives have a fitted effect of over 60% in size
Target sequence (Q9Y468 whole entry, looked up): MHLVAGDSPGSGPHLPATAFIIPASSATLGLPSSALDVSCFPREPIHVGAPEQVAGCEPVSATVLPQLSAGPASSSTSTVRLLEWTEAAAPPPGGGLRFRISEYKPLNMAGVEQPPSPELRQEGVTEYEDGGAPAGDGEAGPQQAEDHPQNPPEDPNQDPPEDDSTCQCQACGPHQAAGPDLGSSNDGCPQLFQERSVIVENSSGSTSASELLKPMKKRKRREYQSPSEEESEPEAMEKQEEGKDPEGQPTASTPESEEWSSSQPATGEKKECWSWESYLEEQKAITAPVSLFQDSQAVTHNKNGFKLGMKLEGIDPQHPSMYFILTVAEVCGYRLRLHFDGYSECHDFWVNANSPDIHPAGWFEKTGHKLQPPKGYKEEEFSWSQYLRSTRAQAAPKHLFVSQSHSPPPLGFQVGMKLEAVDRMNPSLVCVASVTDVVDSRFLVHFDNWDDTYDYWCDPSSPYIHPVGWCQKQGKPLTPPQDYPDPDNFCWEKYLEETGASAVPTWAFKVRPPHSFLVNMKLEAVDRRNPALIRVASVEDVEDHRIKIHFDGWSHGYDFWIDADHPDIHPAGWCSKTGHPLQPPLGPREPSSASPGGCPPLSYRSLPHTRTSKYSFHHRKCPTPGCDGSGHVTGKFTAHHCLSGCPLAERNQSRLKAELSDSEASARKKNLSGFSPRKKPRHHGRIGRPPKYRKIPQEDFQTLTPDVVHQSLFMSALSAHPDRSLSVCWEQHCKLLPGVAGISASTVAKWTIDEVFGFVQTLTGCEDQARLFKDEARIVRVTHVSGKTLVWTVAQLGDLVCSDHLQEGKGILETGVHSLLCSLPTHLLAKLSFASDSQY
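Displacement of a biotinylated histone H3(1-15) peptide monomethylated at Lys9 (75 nM) from L3MBTL1 (50 nM) was measured by AlphaScreen after a 30 min room-temperature compound incubation; cefsulodin titration served as intraplate control.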
JMJD2A Tudor: blocks the human JMJD2A Tudor domain; AlphaScreen JMJD2A-Tudor / H3K4me3 peptide binding; Potency, µM (titrated, usually from 114 µM), for the others: top-dose activity change, negative = inhibition, hits mostly inhibitors; 390,000 compounds, 4.4% hits; AID 504339; O75164; also: potency is read from the fitted curve at half-maximal effect; % is scaled to controls: 0 for no effect and ±100 for the full control effect; nearly all actives have a fitted effect of over 50% in size
BAZ2B block: BAZ2B (human) inhibition; Q9UIF8; AlphaScreen BAZ2B-H3K14Ac peptide displacement; Potency, µM (series often up to 114 µM), for the others: at the highest dose activity change, negative = inhibition, usual class: inhibitors; 360,000 compounds, 4.4% hits; also: potency is read from the fitted curve at half-maximal effect; % is scaled to controls: 0 for no effect and ±100 for the full control effect; nearly all actives have a fitted effect of over 60% in size
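Compounds, titrated to a top concentration of 110 uM, were incubated 30 min at room temperature with preformed BAZ2B/acetyl-K14 H3 peptide complex (50 nM each). Proximity signal was measured by AlphaScreen after 20 min with beads.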
* marks the source's active call; other numbers are inactive results; ? = inconclusive; . = not tested or not shown; ! = not confirmed by another sample; [ ] = remark or other dose. Only some compounds are listed: those with a hit (about 11% of all), similar ones and a draw of the others. Unless noted, calls follow the shape of the dose curve; as a rule, active = well fitted inhibition curve with a large enough effect; inconclusive = small, poorly fitted or top-dose-only effect; inactive = no such curve, though single readings can be large or run the other way.

SMILES	PI5P4K alpha inh	HP1b binding inh	G9a block	L3MBTL1 block	JMJD2A Tudor	BAZ2B block
CCOC(=O)c1cc(-c2ccc(/C=C3/C(=O)N(c4ccc(C(=O)O)cc4)N=C3C)o2)ccc1Cl	-25	?	7.1µM*	.	14µM*	18µM*
C=C(C)C(=O)Nc1cccc(C2=NOC3(C2)C[C@H](C(N)=O)N(C(=O)CC#N)C3)c1 (some centres not stated)	-20	?	?	.	25µM*	40µM*
CC(=O)NC(=S)NNC(=O)COc1ccc(Br)cc1	-17	0%	1.8µM*	-8%	25µM*	9%
COc1cc(NC(=O)CC(C)n2nc(C)cc2C)cc(OC)c1 (configuration not stated)	.	30%	4%[59 µM]	.	-5%	-4%
Cn1c(=O)c2c(c3ccccc31)OC(=O)CC2c1cccc(F)c1 (configuration not stated)	.	36%	4%[59 µM]	.	-3%	-4%
CCN(CC)c1ccc(/C=N/N2CCOCC2)c(O)c1	0	6%	?	-3%	-26%	-34%
CCOc1ccc(C2C=C(c3ccc(C)cc3)Nc3nnnn32)cc1 (configuration not stated)	-12	37%	50µM*	-2%	-10%[57.1 µM]	?
COC(=O)c1ccc2c(c1)C(C)(C)C(/C=C/c1ccccc1O)=[N+]2C	.	?	?	-21%	56µM*	8.9µM*
COc1cc(NC(=O)c2nc(-c3ccc(Cl)cc3)n3c2CCCCC3)cc(OC)c1OC	.	5%	?	.	-20%	-35%
COc1ccc(C2=Nn3c(nnc3-c3cccc(OC)c3OC)SC2)c(OC)c1	.	.	.	.	-21%	.
O=C(O)c1ccc(N2CCCCC2)cc1O	-7	37%	.	2%	-8%	-5%
Cn1cc(/C=C2\SC(=O)NC2=S)c2ccccc21	?	?	.	-6%	?	32µM*
Cc1cc(Nc2ccccc2Cl)n2nc(-c3ccco3)nc2n1	.	33%	0%[12.7 µM]	.	3%	-5%
COC(=O)c1sc(NC(=O)Cc2cccs2)nc1C	.	11%	28µM*	11%	-9%	-3%
CCN(CC)CCN1CCn2c3c(c4cc(C)ccc42)CCCC31 (configuration not stated)	4	6%	?	-11%	56µM*	?
Cc1ccc(C)c(N2CCN(C(=O)CN3C(=O)CSc4c3c(C)nn4-c3ccccc3)CC2)c1	.	18%	4%[59 µM]	.	-8%	-15%
S=C(Nc1cccnc1)NC1CCCC1	-7	-14%	16µM*	8%	-24%	3%
CC(=O)N1/C(=C/c2ccc(N(C)C)cc2)C(=O)c2ccccc21	-8	22µM*	11µM*	.	18µM*	10µM*
CNc1cccnc1C=NNC(N)=S	9	28%	.	.	79µM*	.
COc1ccc(-c2[nH]nc3nc(-c4cc(Br)ccc4OC)cc(C(=O)O)c23)cc1	.	29%	-7%[59 µM]	.	-17%	-28%
CCc1cccc(N2C(=O)CSC23C(=O)Nc2ccccc23)c1 (configuration not stated)	.	31%	-20%[59 µM]	.	-1%	-13%
O=C(CSC1=Nc2ccccc2C2=NC(Cc3c[nH]c4ccccc34)C(=O)N12)NC1CCCCC1 (configuration not stated)	.	2%	50µM*	.	-13%	-8%
COC(=O)C1=C(C)N(Cc2ccco2)C(=O)N[C@@H]1c1cccc(C(F)(F)F)c1	.	.	89µM*	-7%	.	?
O=C(Cn1c(-c2cccs2)cc2ccccc21)NCc1ccccc1Br	.	39%	-22%[59 µM]	.	-18%	-6%
Cc1ccc(OCC(=O)N/N=C/c2cccn2C)cc1	-6	-27%	26%[59 µM]	-20%	-33%	?
SMILES	PI5P4K alpha inh	HP1b binding inh	G9a block	L3MBTL1 block	JMJD2A Tudor	BAZ2B block
CN(C)Cc1cc(C(C)(C)c2cc(CN(C)C)c(O)c(CN(C)C)c2)cc(CN(C)C)c1O	3	?	?	17%	-48%	-7%
Clc1ccccc1C1CC(c2ccccc2)=Nc2ccccc2N1 (configuration not stated)	0	19%	.	-25%	-4%	?
CCOC(=O)C1CCCN(S(=O)(=O)c2ccc(N3CCCCS3(=O)=O)cc2)C1 (configuration not stated)	.	31%	-20%[12.7 µM]	.	-1%	-9%
COCCCNCCOCCOc1ccc(Cl)cc1C(C)(C)C	10	-34%	8.9µM*	1%	20µM*	?
COc1ccc(C(C[N+](=O)[O-])c2c(C)cc3ccccn23)cc1 (configuration not stated)	-8	-17%	35µM*	-18%	?	?
COc1cccc2c1Oc1ncccc1N(C(=O)Nc1ccc(F)c(Cl)c1)C2	.	37%	7%[59 µM]	.	-16%	37%[57.1 µM]
CCc1ccc(OCc2n[nH]c(=S)n2Cc2ccccc2)cc1	0	-2%	-26%	0%	?	-12%
O=C(O)C(=O)/C(=C\c1cccc(Cl)c1)c1ccc2ccccc2n1	-7	29%	22µM*	10%	?	79µM*
O=[N+]([O-])c1ccc(F)cc1F	0	-1%	5%[0.501 µM]	9%	-14%	29%
O=C(NNC(=S)Nc1ccc(Cl)cc1)c1ccccc1	4	1%	35µM*	.	-16%	1%
CC(c1n[nH]c(=S)n1-c1ccc(Cl)cc1)N(C)C (configuration not stated)	-7	-19%	8.9µM*	-5%	7.9µM*	-11%
CC(=O)NC(C(=O)c1ccccc1)C(=O)c1ccccc1	1	46%	50µM*	1%	3%	-2%
